Bioassay records (PubChem)
FMDV antiviral – High Throughput Screening for Foot and Mouth Disease Virus Antivirals. FMDV antiviral cell-based qHTS. Potency, µM (top dose mostly 57.9 µM), usual class: inhibitors. actives 1.2% (n = 410,000); calls by dose curve; tested in HEK293T cells; further: read-out not given here; nearly all actives have a fitted effect of over 45% in size
Sm TGR block – qHTS Assay for the Inhibitors of Schistosoma Mansoni Peroxiredoxins. purified TGR, DTNB reduction, TNB absorbance 405 nm. Schistosoma mansoni thioredoxin glutathione reductase (TGR), Q962Y6. actives 3% (n = 360,000). Potency, µM (titrated, usually from 114 µM), actives largely listed as inhibitors; further: nearly all actives have a fitted effect of over 60% in size
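First, TGR (20 nM dispensed) and NADPH were mixed with compound. Second, a 15 min room-temperature incubation followed. Third, further NADPH and then DTNB were added to start the reaction. Finally, TNB absorbance was monitored kinetically.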
Tb PYK inh – qHTS of Trypanosoma Brucei Inhibitors. pyruvate kinase (Trypanosoma brucei), Q57TT1. Potency, µM (titrated, usually from 76.8 µM), hits mostly inhibitors. AID 624173, 2012. actives 0.12% (n = 410,000). TbPYK enzyme, Kinase-Glo Plus ATP luminescence, 45 min; further: nearly all actives have a fitted effect of over 50% in size
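In this concentration-response screen, enzyme-free wells defined baseline while DMSO plates tracked drift. Each reaction combined TbPYK, substrate, compound and 130 uM ADP for 45 min at room temperature. Kinase-Glo Plus luminescence gave the signal.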
RE007 growth inh – qHTS Assay for Inhibitors of the HIV-1 protein Vpr. S. pombe RE007 Vpr strain, BacTiter-Glo ATP luminescence, 24 h. Potency, µM (titrated, usually from 92.2 µM), actives largely listed as inhibitors. actives 0.21% (n = 360,000); active means well fitted falling curve with a large enough effect; inconclusive means small, poorly fitted or top-dose-only effect; inactive means no such curve, though single readings can be large or run the other way; further: nearly all actives have a fitted effect of over 50% in size
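Fission yeast RE007 carrying one integrated HIV-1 vpr copy, seeded at OD 0.01 in PMG+AL medium with 23 nL pinned compound. Grown 24 h at 30 degrees; viability read by BacTiter-Glo luminescence after 5 min.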
Numbers stand for hits; 0 = inactive; ? = inconclusive; - = not tested or not shown. The list is not random: actives were taken first. Their share in the collection is about 3.7%. Unless noted, the call rests on the fitted dose curve; in most records, active means well fitted curve in the direction sought with a large enough effect; inconclusive means small, poorly fitted or top-dose-only effect, or another doubt; inactive means no such curve, though single readings can be large; an effect the other way counts as inactive or inconclusive.

SMILES | FMDV antiviral | Sm TGR block | Tb PYK inh | RE007 growth inh
Cc1ccc(S(=O)(=O)Cn2nnnc2CN(Cc2ccco2)Cc2cccs2)cc1 | 0 | 44.7µM | 0 | 0
O=[N+]([O-])c1ccc(Cl)c(-c2ccc(/C=N/c3c(-c4ccco4)nc4ccccn34)o2)c1 | 0 | 0 | 0 | 0
Cc1ccc(-c2csc(NC(=O)C3CC(=O)N(Cc4ccco4)C3)n2)cc1 (centres undefined) | ? | ? | 0 | 0
CN(C)c1ccc(N=Nc2nc3ccccc3n2C)cc1 | 4µM | 0 | 14µM | 11µM
CC(=O)Nc1ccc(Nc2nc(C)c([N+](=O)[O-])c(N(C)c3ccccc3)n2)cc1 | 32µM | 0 | 0 | 0
O=C(NC(=S)Nc1ccc(N2CCOCC2)cc1)c1cccs1 | 0 | 8.91µM | 0 | 0
O=C1CC(c2ccco2)CC2=C1C1c3ccccc3C(=O)N1c1ccccc1N2 (centres undefined) | 0 | 35µM | 0 | 0
CCC(Sc1nnc(C)n2c1cc1sccc12)C(=O)Nc1ccccc1F (centres undefined) | 0 | 0 | 0 | -
N/C(=N\OC(=O)c1ccc([N+](=O)[O-])cc1Cl)c1ccccn1 | 15.8µM | ? | ? | 0
